Compound activity deposited in PubChem by National Center for Advancing Translational Sciences (NCATS).
CRE Fsk mod: alters forskolin-stimulated CRE reporter signaling in CHO cells. CHO CRE-bla reporter (cAMP response element driving beta-lactamase), forskolin EC10, beta-lactamase ratio. Potency, µM (top dose mostly 38.2 µM), for the others: at the highest dose activity change, negative = inhibition, usual class: activators. 71,000 tested, 2.5% active; active = well fitted activation curve with a large enough effect in the signal ratio, with a control signal flat, not every such curve was filed as active; inconclusive = small, poorly fitted or top-dose-only effect, or effect the other way, or a change in a side signal; the % refers to the signal ratio; also: % of control where 0% means no effect
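Modulation of forskolin signalling: compounds in titration series added with EC10 NKH 477 to CHO cells carrying a CRE-driven beta-lactamase reporter, 3 h, 37C. CCF4 FRET ratio (460/530 nm, ex 405 nm) gives %activity and AC50.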
ERK AVP inh: blocks ERK signaling stimulated by vasopressin; Potency, µM (highest dose often 57.5 µM), without a hit: at the highest dose activity, negative = inhibition, usual class: inhibitors; HEK293-V1b, vasopressin-stimulated pERK AlphaScreen; 72,000 tested, 0.99% active; AID 995; also: % is scaled to controls: 0 for no effect and ±100 for the full control effect; nearly all actives have a fitted effect of over 55% in size
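HEK293 cells stably expressing V1b receptor, seeded overnight in 1% FBS, were treated with compounds for 30 min at 37C, then stimulated 5 min with 25 nM vasopressin; phospho-ERK read by AlphaScreen SureFire after lysis.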
IkB signaling: inhibitors of IkB signaling in ABC-DLBCL cells. ABC-DLBCL IkBa-CBG/CBR dual luciferase ratio, 4 h; response scale: scaled: untreated 0%, proteasome inhibitor 100%. Potency, µM (doses to about 57.1 µM), for inactives: at the top dose IkBa stabilization activation. 110,000 tested, 0.04% active. AID 445; active = well fitted curve in the direction sought with a large enough effect in the signal ratio, not every such curve was filed as active; inconclusive = small, poorly fitted or top-dose-only effect, or a change in a side signal; the % refers to the signal ratio;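 also: the direction sought is a rising ratio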
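Curves were fitted separately to fusion (green), unfused (red) and ratio luminescence, then classed by r2, magnitude and activity. Cells: OCI-Ly3, 4 h compound plus doxycycline at 37C; 10 uM MG-132 defined full response.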
TSHR ag: TSH receptor (human) agonism; P16473; HEK293-CNG-TSHR cells (CNG channel as cAMP sensor), membrane potential dye, cAMP; AID 926; 73,000 tested, 0.48% active; Potency, µM (highest dose often 57.1 µM), inactives show at the highest dose activation, most hits filed as activators; active = well fitted activation curve with a large enough effect in the main read-out, with a control signal flat, not every such curve was filed as active; inconclusive = small, poorly fitted or top-dose-only effect, or a change in a side signal; inactive = no such curve, though single readings can be large or run the other way; % of control where 0% means no effect;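 also: the control signal comes from parental cells without the receptor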
Target sequence (P16473 whole entry, looked up): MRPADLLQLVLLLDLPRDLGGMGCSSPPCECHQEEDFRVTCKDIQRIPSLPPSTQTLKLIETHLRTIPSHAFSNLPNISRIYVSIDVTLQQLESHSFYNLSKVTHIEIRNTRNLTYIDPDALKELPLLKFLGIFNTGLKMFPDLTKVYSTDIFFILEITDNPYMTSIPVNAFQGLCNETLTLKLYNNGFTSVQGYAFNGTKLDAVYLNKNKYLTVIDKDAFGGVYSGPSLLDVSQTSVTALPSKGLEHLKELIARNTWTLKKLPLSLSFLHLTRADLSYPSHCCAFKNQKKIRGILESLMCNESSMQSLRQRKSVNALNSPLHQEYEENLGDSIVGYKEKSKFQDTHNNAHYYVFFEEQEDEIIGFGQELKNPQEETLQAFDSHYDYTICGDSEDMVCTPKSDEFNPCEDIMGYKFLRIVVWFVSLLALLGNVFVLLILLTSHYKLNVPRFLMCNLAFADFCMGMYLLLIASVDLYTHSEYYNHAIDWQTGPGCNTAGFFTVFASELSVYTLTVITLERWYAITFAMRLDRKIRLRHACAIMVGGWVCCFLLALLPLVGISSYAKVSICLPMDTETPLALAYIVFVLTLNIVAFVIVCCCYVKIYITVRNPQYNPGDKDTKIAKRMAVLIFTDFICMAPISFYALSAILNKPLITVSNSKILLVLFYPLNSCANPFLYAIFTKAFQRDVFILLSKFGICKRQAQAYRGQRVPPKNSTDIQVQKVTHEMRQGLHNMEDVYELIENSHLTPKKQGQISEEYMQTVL
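cAMP rise detected as CNG-channel membrane depolarization by fluorescent dye (emission 590 nm), 30 min after compound, following 60 min dye loading containing 100 uM RO 20-1724 at room temperature. Cells: TSHR/CNG HEK 293, with parental CNG HEK 293 as control.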
HEK293 cAMP cs: parental HEK293 cAMP activation (counter-screen). parental HEK293 CNG cAMP sensor, membrane potential fluorescence. Potency, µM (series often up to 57.1 µM), for the others: at the highest dose activation, usual class: activators. 73,000 tested, 2.5% active. AID 938; also: % of control where 0% means no effect; nearly all actives have a fitted effect of over 55% in size
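Parental HEK 293 cells stably expressing a modified CNG channel (no TSHR) report cAMP rise as membrane depolarization. Membrane potential dye with 100 uM RO 20-1724 was loaded for 60 min at room temperature, then compound added for 30 min; fluorescence read at 590 nm.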
Starred values were filed as active, the others as inactive; [ ] = another dose, or the depositor's remark. This is a sample that favours compounds with a hit; in the whole collection about 3.6% have one here. Unless noted, calls follow the shape of the dose curve; as a rule, active = well fitted curve in the direction sought with a large enough effect; inconclusive = small, poorly fitted or top-dose-only effect, or another doubt; inactive = no such curve, though single readings can be large; an effect the other way counts as inactive or inconclusive. Potency is read from the fitted curve at half-maximal effect.

`COC(=O)c1ccc(C(NC(=O)OCc2ccccc2)/C(C)=C/[C@@H](C)C(=O)NC2CCCCC2)cc1` (stereo partly specified) gave CRE Fsk mod -13%, ERK AVP inh -6%, TSHR ag inconclusive and HEK293 cAMP cs 16µM*.
Cc1ccc(S(=O)(=O)C2(C(=O)Nc3ccc(C(C)C)cc3)CC2)cc1 was read as IkB signaling 6%.
Screening CCCCNC(=O)c1cc2c(=O)n3cccc(C)c3nc2n(Cc2ccncc2)c1=N returned CRE Fsk mod 3.2µM*, ERK AVP inh 6%, IkB signaling -1%, TSHR ag -12% and HEK293 cAMP cs -9%.
Screening Cc1ccc(NC(=O)C(=O)NCC(c2cccnc2)N2CCc3ccccc32)cc1Cl (stereo unspecified) returned IkB signaling 3%.
For Cc1ccc(-c2nnc(N3CCN(C(=O)c4ccco4)CC3)c3ccccc23)cc1 the results were CRE Fsk mod -1%, ERK AVP inh 25µM*, IkB signaling inconclusive, TSHR ag -6% and HEK293 cAMP cs 1%.
N#C/C(C(N)=O)=c1/ccc2c(c1)N1C3=C(CCCC3)CC3CCCCC31N=2 (stereo unspecified) was read as CRE Fsk mod 8%, ERK AVP inh inconclusive, IkB signaling inconclusive, TSHR ag inconclusive and HEK293 cAMP cs -106%.
`COc1ccc(-c2nn(C)c3sc(C(=O)N4CCN(c5ccccc5F)CC4)cc23)cc1OC` gave IkB signaling 1%.
`CCNc1ncc2nc(CCc3ccccc3)c(=O)n(-c3ccccc3)c2n1` gave CRE Fsk mod 13µM*, ERK AVP inh -19%, IkB signaling -3%[11.4 µM] and HEK293 cAMP cs -2%.
`C=CCn1c(SCC(=O)N2CCOCC2)nc2scc(-c3ccco3)c2c1=O` gave CRE Fsk mod 5%, ERK AVP inh 32µM*, IkB signaling inconclusive, TSHR ag 8% and HEK293 cAMP cs 3%.
For COc1ccccc1-c1nc(C#N)c(N2CCN(Cc3ccccc3)CC2)o1 the results were CRE Fsk mod 13µM*, ERK AVP inh inconclusive, IkB signaling inconclusive, TSHR ag inconclusive and HEK293 cAMP cs inconclusive.
Cc1cccc(OCc2nnc(SCC(=O)c3ccccc3)o2)c1 was read as CRE Fsk mod 3%, ERK AVP inh -7%, IkB signaling 5%, TSHR ag inconclusive and HEK293 cAMP cs 4µM*.
`COc1ccc(-n2c(=O)c(-c3cn(C)c4ccccc34)nc3cnc(N4CCNCC4)nc32)cc1` gave CRE Fsk mod inconclusive, ERK AVP inh 6%, IkB signaling 0%[11.4 µM], TSHR ag inconclusive and HEK293 cAMP cs inconclusive.
Screening O=c1c2cnn(-c3ccc(Cl)cc3)c2ncn1Cc1cccc(C(F)(F)F)c1 returned IkB signaling 0%.
Screening COc1ccc(-c2nnc(Nc3nc4c(OC)cccc4s3)o2)cc1 returned CRE Fsk mod 13µM*, ERK AVP inh 6%, IkB signaling inconclusive, TSHR ag inconclusive and HEK293 cAMP cs inconclusive.
For Cn1nc(-c2ccc(Cl)cc2)c2cc(C(=O)NCCCN3CCOCC3)sc21 the results were CRE Fsk mod 7.9µM*, ERK AVP inh -7%, IkB signaling 7%, TSHR ag 12% and HEK293 cAMP cs 6%.
Cc1ccc(Cl)cc1-n1c(=O)cc(N2CC(C)OC(C)C2)[nH]c1=O (stereo unspecified) was read as CRE Fsk mod inconclusive, ERK AVP inh -3%, IkB signaling -1%, TSHR ag 18% and HEK293 cAMP cs -7%[2.29 µM].
COc1ccc(-n2c(/C=C(\C)O)nc(=O)c3c(C)cc(C)nc32)cc1 was read as CRE Fsk mod 9%, ERK AVP inh -17%, IkB signaling -2%, TSHR ag inconclusive and HEK293 cAMP cs 25µM*.
